Laboratory results published in the supplement of paper PMC11219838.
Values without a mark were called inactive.

Tests used:
Conditions in all cases: 60 µM; 5 days; temperature: 20 °C
Meloidogyne hapla J2 = assay: proportion of mobile M. hapla J2 relative to DMSO control (fraction of DMSO control); higher = more viable, less nematicidal, active = 0.7 or less
Outline: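 About 25 M. hapla J2 were placed in each well of a 96-well plate in distilled water, and compound was pinned in to a final 60 µM with 0.6% v/v DMSO. The sealed plates were shaken at 200 rpm at 20 °C for 5 days, after which 2 µL of 1 M NaOH went into each well. Mobility was then scored under the microscope and divided by the mean value from DMSO-only wells on the same plate. Each plate held eight such DMSO wells, and two biological replicates were averaged.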

[1] = tested on: Caenorhabditis elegans dauer (daf-2(e1370)); assay: proportion of mobile C. elegans dauer larvae relative to DMSO control (fraction of DMSO control); higher = more viable, less nematicidal, active = 0.63 or less; extreme values may be limits of the assay
Outline: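 The proportion of mobile worms, relative to DMSO wells, was scored by dissection microscope and averaged over two biological replicates. Worms were C. elegans dauers, about 20 per well in liquid NGM in 96-well plates, generated from synchronized larvae on MYOB plates with E. coli OP50 at 25 °C for 48 h. They were treated with compound pinned to 60 µM final (0.6% v/v DMSO) and kept in sealed plates shaken at 200 rpm for 5 days at 20 °C.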

Ditylenchus dipsaci = assay: proportion of mobile D. dipsaci (mixed stage) relative to DMSO control (fraction of DMSO control); higher = more viable, less nematicidal, active = 0.86 or less; extreme values may be limits of the assay
Outline: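 Ditylenchus dipsaci nematodes were cultured on pea plants in Gamborg B-5 agar, then extracted into water through a filter funnel, and roughly 20 worms in distilled water were placed in each well of a 96-well plate. Compound was pinned in to a final concentration of 60 µM (0.6% v/v DMSO), and the sealed plates were shaken at 200 rpm for 5 days at 20 °C. Mobile worms were counted under the microscope after 2 µL of 1 M NaOH was added. Mobility is given relative to DMSO controls as the mean of two biological replicates.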

Compound | proportion of mobile M. hapla J2 (Meloidogyne hapla J2) | proportion of mobile C. elegans dauer larvae [1] | proportion of mobile D. dipsaci (Ditylenchus dipsaci)
Fc1ccc(-c2noc(-c3ccc(Br)cc3)n2)cc1 | 1.04 | 1 | 1
CCc1ccc(OCc2nc(-c3ccccn3)no2)cc1 | 0.966 | 1 | 1
COc1ccccc1-c1nnc(SCc2ccc(C#N)cc2)o1 | 0.897 | 1 | 1
COc1ccc(-c2nnc(SCC(=O)Nc3ccc(C(C)C)cc3)o2)cc1 | 0.967 | 1 | 1
COc1cccc(-c2noc(COc3ccc(C)cc3C)n2)c1 | 0.941 | 1 | 1
CCc1nnc(NC(=O)CSc2nnc(-c3cccc(C)c3)o2)s1 | 0.815 | 1 | 1
Cc1ccc(-c2nnc(SCc3ccccc3F)o2)cc1 | 0.636 (active) | 1 | 1
CCn1c(SCc2nc(-c3ccccc3)no2)nc2ccccc21 | 1.02 | 1 | 1
Cc1ccccc1-c1nc(-c2ccc3c(c2)OCO3)no1 | 0.848 | 1 | 0.933
Cc1ccc(-c2noc(COc3cc(C)cc(C)c3)n2)cc1 | 1.02 | 1 | 1
O=C(CSc1nnc(-c2ccccc2Cl)o1)c1ccc2c(c1)CCCC2 | 0.914 | 1 | 1
COc1cccc(-c2noc(-c3ccccc3C)n2)c1 | 1.06 | 1 | 1
COc1ccccc1-c1nnc(SCC(=O)Nc2nc(C)cs2)o1 | 0.91 | 1 | 1
Cc1ccc(OC(C)c2nc(-c3cccnc3)no2)cc1 (centres undefined) | 1.03 | 1 | 1
Cc1ccc(-c2noc(-c3ccc(Br)o3)n2)s1 | 0.965 | 1 | 1
CC1Cc2ccccc2N1C(=O)CSc1nnc(-c2ccccc2)o1 (centres undefined) | 1.03 | 1 | 1
COc1cccc(-c2nc(-c3ccc(Cl)cc3)no2)c1 | 1.04 | 1 | 1

Compound | proportion of mobile M. hapla J2 (Meloidogyne hapla J2) | proportion of mobile C. elegans dauer larvae [1] | proportion of mobile D. dipsaci (Ditylenchus dipsaci)
CCOc1nc(-c2ccccc2)ccc1-c1noc(-c2ccccc2F)n1 | 0.926 | 1 | 1
COc1ccc(-c2nc(-c3ccccc3Cl)no2)cc1 | 0.964 | 1 | 1
CCCCC(=O)Nc1ccccc1-c1nc(-c2ccccn2)no1 | 1.06 | 1 | 1
CCCc1nnc(CSc2nnc(-c3ccc(Cl)cc3)o2)o1 | 0.983 | 1 | 0.812 (active)
Clc1ccc(-c2noc(COc3ccc4c(c3)OCO4)n2)cc1 | 0.899 | 1 | 1
CCOc1ccccc1-c1nc(-c2ccc(NC(=O)CCc3ccc(OC)cc3)cc2)no1 | 0.918 | 1 | 1
CC(C)Oc1ccc(-c2nc(-c3ccccn3)no2)cc1 | 0.943 | 0.0263 (active) | 1
c1ccc2c(OCc3nc(-c4ccncc4)no3)cccc2c1 | 0.979 | 1 | 1
CCCc1ccc(-c2nc(-c3ccc(F)cc3)no2)cc1 | 1.01 | 0.714 | 1
Clc1ccccc1OCc1nc(-c2ccccn2)no1 | 1 | 1 | 1
COc1ccc(-c2nnc(SCC(=O)c3ccc4ccccc4c3)o2)cc1 | 1.03 | 1 | 1
Clc1ccc(OCc2nc(-c3ccccc3)no2)cc1 | 1.04 | 1 | 1
Cc1cc(OC(C)c2nc(-c3ccccn3)no2)ccc1Cl (centres undefined) | 1.03 | 1 | 1
COc1cccc(-c2nc(-c3ccc(Br)cc3)no2)c1 | 0.997 | 0.6 (active) | 1
Cc1ccccc1-c1nnc(SCc2ccccc2)o1 | 0.986 | 1 | 1
O=C(c1ccccc1-c1nc(-c2ccc(F)cc2)no1)N1CCCC1 | 1.06 | 1 | 1
